Data reported in ChEMBL document CHEMBL1157539, “Thousands of chemical starting points for antimalarial lead identification” (Nature, 2010).

Assays:
Format in all cases: functional
Plasmodium falciparum [1] = assay: GSK_TCMDC: Inhibition of Plasmodium falciparum 3D7 in whole red blood cells, using parasite LDH activity as an index of growth. Test compounds present at 2uM
Plasmodium falciparum [2] = assay: GSK_TCMDC: Inhibition of Plasmodium falciparum Dd2 in whole red blood cells, using parasite LDH activity as an index of growth. Test compounds present at 2uM
HepG2 = assay: GSK_TCMDC: Percent inhibition of human HepG2 cell line. Test compounds present at 10uM.

Structure (SMILES) | Inhibition (Plasmodium falciparum [1]) [%] | Inhibition (Plasmodium falciparum [2]) [%] | Inhibition (HepG2) [%]
COc1ccc2nccc([C@@H](O)CN3CCC(NC(=O)C(c4cc5ccccc5o4)N4CCC(Cc5ccccc5)CC4)CC3)c2c1 (stereo not given in full) | 100 | 82 | 11
COc1ccc(Cn2c(Nc3cccc(C(F)(F)F)c3)nc3cc(C(=O)NC(C)C)cnc32)cc1Cl | 85 | 81 | 0
COc1ccc(C(=O)C2CC2CN(C)CC(O)c2cc(C)c(OC)cc2C)cc1.O=C(O)C(F)(F)F (stereo not given) | 90 | 77 | 8
c1ccc(-c2csc(Nc3nc4cc5c(cc4s3)OCO5)n2)nc1 | 81 | 99 | 46
COCCN1CCN(Cc2ccc(-c3ccc(-c4nc5cc(F)ccc5[nH]4)cc3)cc2)CC1.O=C(O)C(F)(F)F | 100 | 99 | 25
Cc1cc(NCc2ccc(F)cc2)nc2cc(O)ccc12 | 98 | 85 | 14
CC1CN(c2cnn(C/C=C/c3ccc(NC(=O)c4ccc(Cl)cc4)cc3)c(=O)c2Cl)CC(C)N1.O=C(O)C(F)(F)F (stereo not given) | 88 | 82 | 25
NC(=O)c1ccc(NCC(=O)Nc2cccc(-c3cccc(-c4nc5cc(C(F)(F)F)ccc5[nH]4)c3)c2)cc1 | 99 | 41 | 32
CN1CCN(Cc2ccc(-c3ccc4c(Nc5ccc(Cl)cc5F)ccnc4c3)o2)CC1 | 100 | 100 | 47
NC1CCCN(Cc2cccc(-c3ccc(-c4nc5cc(C(F)(F)F)ccc5[nH]4)cc3)c2)C1.O=C(O)C(F)(F)F (stereo not given) | 99 | 96 | 47
